Measured values taken from PubChem BioAssay (NCATS).
Inconclusive results are not listed. Activity calls are given as the source filed them. Calls follow the shape of the dose curve; as a rule, active = well fitted inhibition curve with a large enough effect; inconclusive = small, poorly fitted or top-dose-only effect; inactive = flat fitted curve, though single readings scatter.

Assays:
[1] = biological target: Luciferin 4-monooxygenase (Photinus pyralis) (UniProt P08659); assay: Biochemical firefly luciferase enzyme assay for NPC (AID 624030);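 also: purified P. pyralis luciferase at 10 nM with luciferin and ATP substrate; nearly all actives have a fitted effect of over 70% in size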
Sequence of Luciferin 4-monooxygenase (Photinus pyralis) (P08659 whole entry, looked up): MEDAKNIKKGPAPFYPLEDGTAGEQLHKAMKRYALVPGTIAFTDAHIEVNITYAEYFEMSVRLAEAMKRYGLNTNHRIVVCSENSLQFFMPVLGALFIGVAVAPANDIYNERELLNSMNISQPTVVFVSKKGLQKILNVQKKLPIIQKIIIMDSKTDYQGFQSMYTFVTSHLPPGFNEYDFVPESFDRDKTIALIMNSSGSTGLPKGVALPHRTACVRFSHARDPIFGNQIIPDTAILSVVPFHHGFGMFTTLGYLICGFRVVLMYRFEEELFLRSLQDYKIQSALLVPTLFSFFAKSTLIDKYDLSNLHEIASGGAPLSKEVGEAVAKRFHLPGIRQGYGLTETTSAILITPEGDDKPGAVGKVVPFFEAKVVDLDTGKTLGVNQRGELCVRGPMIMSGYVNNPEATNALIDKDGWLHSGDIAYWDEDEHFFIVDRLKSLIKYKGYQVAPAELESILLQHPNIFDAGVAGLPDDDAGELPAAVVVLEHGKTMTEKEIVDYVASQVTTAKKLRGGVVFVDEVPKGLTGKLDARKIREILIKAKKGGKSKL
Outline: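 Purified P. pyralis luciferase at 10 nM in 50 mM Tris Acetate (final), luminescence read within 5 minutes of enzyme addition to compounds. Activity normalised to PTC124 versus DMSO; concentration-response curves classed by r2, magnitude and activity.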

CP260 = assay: qHTS profiling for inhibitors of Plasmodium falciparum proliferation (AID 504749); also: nearly all actives have a fitted effect of over 60% in size; also: potency is read from the fitted curve at half-maximal effect; conditions: P. falciparum in erythrocytes, SYBR Green DNA, 72 h; series mostly up to 28.7 µM
Outline: (§1)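 Each compound contacts P. falciparum-infected red blood cells for 72 h at 37 C; lysis buffer (Tris, EDTA, saponin, Triton X, SYBR Green I) is added and fluorescence measured next morning; values normalized to controls.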

CP262 = assay: as above; conditions: P. falciparum in erythrocytes, SYBR Green DNA, 72 h; series mostly up to 28.7 µM
Outline: as §1

CP266 = assay: as above; conditions: P. falciparum in erythrocytes, SYBR Green DNA, 72 h; series mostly up to 28.7 µM
Outline: as §1

CP269 = assay: as above; conditions: P. falciparum in erythrocytes, SYBR Green DNA, 72 h; series mostly up to 28.7 µM
Outline: as §1

CP305 = assay: as above; conditions: P. falciparum in erythrocytes, SYBR Green DNA, 72 h; series mostly up to 28.7 µM
Outline: as §1

CP335 = assay: as above; conditions: P. falciparum in erythrocytes, SYBR Green DNA, 72 h; series mostly up to 28.7 µM
Outline: as §1

DIV14 = assay: as above; conditions: P. falciparum in erythrocytes, SYBR Green DNA, 72 h; series mostly up to 28.7 µM
Outline: as §1

DIV17 = assay: as above; conditions: P. falciparum in erythrocytes, SYBR Green DNA, 72 h; series mostly up to 28.7 µM
Outline: as §1

Dd2 = assay: as above; conditions: P. falciparum in erythrocytes, SYBR Green DNA, 72 h; series mostly up to 28.7 µM
Outline: as §1

ECU = assay: as above; conditions: P. falciparum in erythrocytes, SYBR Green DNA, 72 h; series mostly up to 28.7 µM
Outline: as §1

FAB9 = assay: as above; conditions: P. falciparum in erythrocytes, SYBR Green DNA, 72 h; series mostly up to 28.7 µM
Outline: as §1

GB4 = assay: as above; conditions: P. falciparum in erythrocytes, SYBR Green DNA, 72 h; series mostly up to 28.7 µM
Outline: as §1

ICS = assay: as above; conditions: P. falciparum in erythrocytes, SYBR Green DNA, 72 h; series mostly up to 28.7 µM
Outline: as §1

JCK = assay: as above; conditions: P. falciparum in erythrocytes, SYBR Green DNA, 72 h; series mostly up to 28.7 µM
Outline: as §1

P93_24 = assay: as above; conditions: P. falciparum in erythrocytes, SYBR Green DNA, 72 h; series mostly up to 28.7 µM
Outline: as §1

PC15 = assay: as above; conditions: P. falciparum in erythrocytes, SYBR Green DNA, 72 h; series mostly up to 28.7 µM
Outline: as §1

PC26 = assay: as above; conditions: P. falciparum in erythrocytes, SYBR Green DNA, 72 h; series mostly up to 28.7 µM
Outline: as §1

PC49 = assay: as above; conditions: P. falciparum in erythrocytes, SYBR Green DNA, 72 h; series mostly up to 28.7 µM
Outline: as §1

W2 = assay: as above; conditions: P. falciparum in erythrocytes, SYBR Green DNA, 72 h; series mostly up to 28.7 µM
Outline: as §1

Measured: Potency

CNC(=O)C(N)CSC(C)C1=C(C)c2cc3[n-]c(cc4nc(cc5[n-]c(cc1n2)c(C)c5CCC(=O)O)C(CCC(=O)O)=C4C)c(C)c3C(C)SCC(N)C(=O)NC.[Fe+2] (configuration not stated)
inactive: all assays above

CC(=O)N[C@H]1[C@H](O[C@@H]2c3ccc(c(Cl)c3)Oc3cc4cc(c3O[C@@H]3O[C@H](CO)[C@@H](O)[C@H](O)C3C)Oc3ccc(cc3Cl)C[C@H]3NC(=O)[C@@H](N)c5ccc(O)c(c5)Oc5cc(O)cc(c5)[C@H](NC3=O)C(=O)N[C@H]4C(=O)N[C@H]3C(=O)N[C@@H]2C(=O)N[C@@H](C(=O)O)c2cc(O)cc(O[C@H]4O[C@H](CO)[C@@H](O)C(O)[C@@H]4O)c2-c2cc3ccc2O)O[C@H](CO)[C@@H](O)[C@@H]1O (some centres not stated)
not listed: [1]
inactive: all other assays above

O=C(OC[C@@H]1O[C@@](O)(COC(=O)c2cccnc2)[C@H](OC(=O)c2cccnc2)[C@H]1OC(=O)c1cccnc1)c1cccnc1
inactive: all assays above

C=CCn1c(=O)n(C2OC(CO)C(O)C2O)c2nc(N)[nH]c(=O)c21 (configuration not stated)
inactive: all assays above

C[C@H]1OC(OC2C(O)[C@@H](O)C(OC3C(O)[C@@H](O)C(O)O[C@@H]3CO)O[C@@H]2CO)[C@H](O)C(O)C1N[C@H]1C=C(CO)[C@@H](O)[C@H](O)C1O (some centres not stated)
not listed: PC26
inactive: all other assays above

CC1OC(OC2CCC3(C)C(CCC4C3CC(O)C3(C)C(C5=CC(=O)OC5)CCC43O)C2)CC(O)C1OC1CC(O)C(OC2CC(O)C(OC3OC(CO)C(O)C(O)C3O)C(C)O2)C(C)O1 (configuration not stated)
not listed: PC26
inactive: all other assays above

CC(=O)NC1[C@H]([C@H](O)[C@H](O)CO)OC(C(=O)O)=C[C@H]1N=C(N)N (some centres not stated)
inactive: all assays above

NC[C@@H]1O[C@H](OC2[C@@H](CO)O[C@@H](OC3[C@H](O)[C@H](N)C[C@H](N)[C@H]3OC3O[C@H](CO)[C@@H](O)[C@H](O)[C@@H]3N)[C@H]2O)C(N)[C@H](O)[C@@H]1O (some centres not stated)
inactive: all assays above

CC1OC(OCC2OC(Oc3c(-c4ccc(OCCO)c(OCCO)c4)oc4cc(OCCO)cc(O)c4c3=O)C(O)C(O)C2O)[C@@H](O)C(O)C1O (some centres not stated)
not listed: P93_24
inactive: all other assays above

COc1cccc(OC)c1C(=O)NC1C(=O)N2C1SC(C)(C)C2C(=O)O (configuration not stated)
inactive: all assays above

CCC(C(=O)O)C1OC(C(C)C(O)C(C)C(=O)C(CC)C2OC3(C=CC(O)C4(CCC(C)(C5CCC(O)(CC)C(C)O5)O4)O3)C(C)CC2C)C(C)CC1C (configuration not stated)
inactive: [1]
active: CP260 112 nM | CP262 536 nM | CP266 151 nM | CP269 95.3 nM | CP305 53.6 nM | CP335 42.6 nM | DIV14 95.3 nM | DIV17 75.7 nM | Dd2 100 nM | ECU 178 nM | FAB9 282 nM | GB4 53.6 nM | ICS 89.1 nM | JCK 199 nM | P93_24 178 nM | PC15 158 nM | PC26 75.7 nM | PC49 251 nM

CC12C=CC(=O)C=C1[C@@H](F)CC1C2C(O)CC2(C)C1CC[C@]2(O)C(=O)CO (some centres not stated)
inactive: all assays above

CC1CCC(C(C)C)C(O)C1 (configuration not stated)
inactive: all assays above

NC(C(=O)O)c1ccc(O)cc1 (configuration not stated)
inactive: all assays above

C[S+](C)CC[C@H](N)C(=O)O
not listed: DIV17
inactive: all other assays above

C=CC1CN2CCC1CC2[C@@H](O)c1ccnc2ccc(OC)cc12 (some centres not stated)
active: CP260 355 nM | CP262 338 nM | CP266 953 nM | CP269 601 nM | CP305 478 nM | CP335 338 nM | DIV14 213 nM | DIV17 135 nM | Dd2 282 nM | ECU 112 nM | FAB9 79.4 nM | GB4 135 nM | ICS 89.1 nM | JCK 2000 nM | P93_24 398 nM | PC15 89.1 nM | PC26 239 nM | PC49 282 nM | W2 190 nM
inactive: [1]

O=C1[C@@H]2C[C@@H]3C[C@H]1C[C@@](O)(C3)C2
inactive: all assays above

O=C1C(I)=CC(=C(c2cc(I)c(O)c(I)c2)c2ccccc2C(=O)O)C=C1I
not listed: [1]
inactive: all other assays above

CC(=O)OCC(=O)[C@@]1(O)CCC2C3C[C@H](C)C4=CC(=O)C=CC4(C)C3C(O)CC21C (some centres not stated)
not listed: DIV14
inactive: all other assays above

Cc1cn([C@H]2CC(F)[C@@H](CO)O2)c(=O)[nH]c1=O (some centres not stated)
inactive: all assays above
